From PubChem BioAssay
IDE cell inh: human IDE inhibitors in live cells, primary screen, fluorescence polarization, HEK cells, FAbetaB substrate; Insulin-degrading enzyme (Homo sapiens), P14735; FAbetaB cleavage; inhibition, % at 5.59 µM; 320,000 compounds, 0.41% hits;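 active = percent inhibition above the average of all tested compounds plus 3 SD, set per screening campaign, cut at about 16% in these data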;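 note: IDE supplied by intact live HEK cells; FP after avidin binding of uncleaved biotin substrate so inhibition keeps polarization high; 0% = DMSO wells and 100% = 60 µM reference IDE inhibitor Ii1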
eLon inh: inhibitors of E. coli Lon protease, primary screen, biochemical, fluorescence polarization; AID 602123, 2011; P0A9M0; inhibition, % at 7.94 µM; 360,000 compounds, 0.42% hits; purified E. coli Lon protease; in the data active = inhibition above about 13%, passing the limit was not always enough;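 note: 0% = enzyme with probe and DMSO and 100% = no enzyme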
PKA-R1A act: activators of PKA-R1A holoenzyme, primary screen, biochemical, fluorescence polarization, Cy5-IP20, bovine R1A, mouse PKAc; cAMP-dependent protein kinase type I-alpha regulatory subunit (Bos taurus) + …; PKA-R1A dissociation; scaled: DMSO 0%, 113 µM cGMP 100%; 340,000 compounds, 0.083% hits; AID 504707, 2011; activation, % at 11.4 µM;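 active = percent activation above the mean of all tested compounds plus 3 SD, cut at about 19% in these data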;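 note: higher means more PKAc released from R1A so a rise in polarization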
IDE act: human IDE activators in live cells, primary screen, fluorescence polarization, HEK cells, FAbeta-B substrate; FAbeta-B cleavage; 0% vehicle, 100% cell-free pure enzyme wells; activation, % at 5.96 µM; 340,000 compounds, 0.073% hits;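 active = activation above the mean of all tested compounds plus 3 SD, set per screening campaign, cut at about 17% in these data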
Rin1-Abl PPI inh: inhibitors of Rin1-Abl protein binding, primary screen, biochemical, TR-FRET; Tyrosine-protein kinase ABL1 (Homo sapiens) + Ras and Rab interactor 1 (Homo sapiens), …; inhibition, % at 7.35 µM; 360,000 compounds, 0.4% hits; in the data active = inhibition above about 5%, passing the limit was not always enough
PKA-R2B act: activators of PKA-R2B holoenzyme, primary screen, biochemical, fluorescence polarization, Cy5-IP20, human; cAMP-dependent protein kinase catalytic subunit beta (Homo sapiens) + cAMP-dependent …; PKA-R2B holoenzyme dissociation; R2B truncated from residue 108, S112A mutant; 0% DMSO only, 100% 113 µM cGMP; activation, % at 11.4 µM; 340,000 compounds, 0.079% hits;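 active = activation above a cutoff set at the mean over all compounds plus 3 SD, cut at about 18% in these data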;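 note: higher means more holoenzyme dissociation and a rise in polarization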
Target sequence (P31323 whole entry, looked up, other chains not shown, the tested form may be a part): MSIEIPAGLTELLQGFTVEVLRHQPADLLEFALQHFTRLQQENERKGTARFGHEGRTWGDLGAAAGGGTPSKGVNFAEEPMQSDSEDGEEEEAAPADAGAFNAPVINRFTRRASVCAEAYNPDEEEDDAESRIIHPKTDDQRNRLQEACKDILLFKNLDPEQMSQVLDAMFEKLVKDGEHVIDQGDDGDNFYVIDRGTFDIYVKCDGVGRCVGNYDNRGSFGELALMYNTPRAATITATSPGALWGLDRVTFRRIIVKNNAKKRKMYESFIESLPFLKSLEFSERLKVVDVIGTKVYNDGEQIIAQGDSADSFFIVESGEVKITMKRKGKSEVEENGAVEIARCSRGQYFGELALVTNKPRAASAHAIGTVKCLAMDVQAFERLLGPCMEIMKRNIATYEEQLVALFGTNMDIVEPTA
IDE inh confirm: human IDE inhibitors in live cells, confirmation, fluorescence polarization, HEK cells, FAbetaB substrate; shares compounds with IDE cell inh; FAbetaB cleavage; inhibition, % at 5.59 µM; 1,200 compounds, 51% hits;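 active = mean inhibition across triplicate wells above the cutoff set by the earlier primary insulin-degrading enzyme screen, cut at about 16% in these data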;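 note: 0% = DMSO wells and 100% = 60 µM reference IDE inhibitor Ii1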
HEK293 tox: cytotoxicity in HEK cells, cytotoxicity control for IDE inhibitor project, cell-based, luminescence; inhibition, % at 5.59 µM; HEK293 cytotoxicity, ATP luminescence; AID 449730, 2010; 1,200 compounds, 28% hits; shares compounds with IDE cell inh; in the data active = inhibition above about 22%;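 note: 0% = vehicle wells and 100% = reference cytotoxic drug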
Numbers without * were called inactive; / = no result shown. Only some compounds are listed: those with a hit (about 1.3% of all), similar ones and a draw of the others.

SMILES	IDE cell inh	eLon inh	PKA-R1A act	IDE act	Rin1-Abl PPI inh	PKA-R2B act	IDE inh confirm	HEK293 tox
CCCC[n+]1c2ccccc2cc2ccccc21	16*	-2	-11	-10	1	-12	6	40*
COc1cc(/C=C2/SC(=S)N(Cc3ccccc3)C2=O)ccc1O	115*	-108	-13	-117	-1	-2	139*	20
CCN(c1cccc(C)c1)S(=O)(=O)c1csc(C(N)=O)c1	3	-6	2	-4	2	3	/	/
CC(=O)c1cc2c(C)c(C(=O)c3ccccc3)oc2cc1O	35*	-28	-5	-63	-3	3	87*	15
CSC1=Nc2sc3c(c2C2=NCCN12)CC(C)(C)OC3	/	-10	6	3	-5	3	/	/
Cc1c(OC(C)C(=O)NCc2ccncc2)ccc2c3c(c(=O)oc12)CCCC3 (stereo unspecified)	19*	0	-11	-38	1	-5	17*	18
O=C(c1ccccc1)c1ccc(O)cc1O	19*	-10	9	-26	-2	-2	40*	5
CN(C)c1ccc(/C=C(/NC(=O)c2ccccc2Cl)C(=O)NCCN2CCOCC2)cc1	18*	-378	-4	3	-3	0	2	11
CCN=C1S/C(=C\c2cc(OCC)c(O)cc2Br)C(=O)N1CC	17*	-144	-2	-17	-2	2	22*	23*
COc1cccc(N2CCN(c3ncnc4c3[nH]c3ccc(F)cc34)CC2C)c1 (stereo unspecified)	38*	3	-5	-12	3	-9	28*	122*
O=C(NNC(=O)c1ccc(Cl)cc1Cl)c1csc(-c2cccnc2)n1	21*	3	-4	0	3	-8	9	11
Cn1cc(/C=C/c2cc[n+](C)cc2)c2cc(F)ccc21	31*	-318	-12	-25	-106	-9	75*	77*
CCCCCN(C(=O)CCC(=O)OCC(=O)c1ccc(C(C)CC)cc1)c1c(N)n(CCCC)c(=O)[nH]c1=O (stereo unspecified)	17*	-4	-4	-4	3	-13	10	13
O=C(Cn1cccc1C(=O)c1ccccc1)NCCN1CCOCC1	0	1	1	6	2	-6	/	/
CCn1c(-c2cc(-c3cc(OC)ccc3OC)nc3ccccc23)n[nH]c1=S	7	-2	8	-7	3	4	/	/
Cn1c(=O)c2c(ncn2CC(=O)N2CCN(S(=O)(=O)c3ccc(Cl)cc3)CC2)n(C)c1=O	-6	-1	-8	1	7	4	/	/
Cc1c(CCC(=O)NCC(=O)NCC(=O)O)c(=O)oc2cc3oc4c(c3cc12)CCCC4	24*	0	-5	-12	0	-4	12	11
C=CCc1cccc2cc(C(=O)NNC(=O)c3ccncc3)c(=O)oc12	3	4	-8	3	0	5	/	/
O=C(CN1C(=O)NC2NC(=O)NC21)NN=C1CCCC1 (stereo unspecified)	11	2	-3	7	2	0	/	/
COc1ccc(CNC(=O)c2ccc(NC(=O)CC3SC(N4CCCCC4)=NC3=O)cc2)cc1 (stereo unspecified)	1	-4	-2	1	6	2	/	/
Clc1cc2cccnc2c2ccccc12	19*	-3	-4	-10	-9	3	13	4
Cc1c(-n2cc(C(=O)c3cc(Cl)ccc3O)cc(C#N)c2=O)c(=O)n(-c2ccccc2)n1C	17*	-31	-12	-12	4	0	25*	4
Clc1cccc(Cl)c1CNCCCSc1ncccn1	1	-1	-5	6	-1	-8	/	/
N=C1/C(=C\c2coc3ccccc3c2=O)C(=O)N=C2SC(c3ccncc3)=NN12	42*	-351	0	-35	-2	-5	20*	6
CC[n+]1c(/C=C(\C)OC)sc2ccccc21	/	0	-6	3	3	-4	/	/
SMILES	IDE cell inh	eLon inh	PKA-R1A act	IDE act	Rin1-Abl PPI inh	PKA-R2B act	IDE inh confirm	HEK293 tox
COc1cccc(CC(=O)Nc2ccc(N3CCOCC3)c(S(=O)(=O)Nc3ccccc3OC)c2)c1	/	-7	5	3	4	0	/	/
CN(CCc1ccccc1)C(=O)c1cccc(NC(=O)Cc2cccc(NC(=O)C3CCN(C(=O)C4CC4)CC3)c2)c1	/	-2	-6	5	0	-3	/	/
C=CCc1cccc(/C=C/c2cc(=O)c3ccccc3[nH]2)c1O	17*	-16	-11	-29	1	1	3	11
CN(c1ccccc1)S(=O)(=O)c1ccccc1Br	3	2	1	2	0	-2	/	/
CN(C(=O)COC(=O)c1cc(-c2ccc(Cl)s2)nc2ccccc12)C1CCS(=O)(=O)C1 (stereo unspecified)	-1	-5	10	3	4	-5	/	/
COc1ccc(NS(=O)(=O)c2ccc(NC(=O)c3ccccc3)cc2)nn1	0	9	-5	0	2	3	/	/
N#C/C(=C\c1ccc(N2CCCCC2)o1)C(N)=O	32*	-426	-9	-50	-24	8	50*	10
CC(C)(CNC(=O)CC1C(=O)NCCN1Cc1cccc(F)c1)N1CCOCC1 (stereo unspecified)	0	6	-8	-1	2	0	/	/
COc1ccccc1-[n+]1c(C)cc(/C=C2\Sc3ccccc3N2C)cc1C	52*	-204	7	-70	-56	5	104*	113*
N#Cc1c(NCCN)nc(-c2ccccc2)c2c1CCCC2	3	-3	-9	7	-5	-8	/	/
CN(C)CCN(C(=O)c1ccc(S(=O)(=O)N(C)c2ccccc2)cc1)c1nc2ccc(Cl)cc2s1	-4	4	-4	1	2	-5	/	/
COc1ccc2nc(NC(=O)CN(c3ccc(C)cc3)S(=O)(=O)c3c(C)nn(C)c3C)sc2c1	16*	9	-6	-1	-3	-3	5	15
O=C(O)c1ccc2c(=O)n3c(nc2c1)/C(=C/c1cccc(Cl)c1Cl)CCCC3	18*	-9	-2	1	-1	-12	3	1
